Screening data deposited in PubChem by The Scripps Research Institute Molecular Screening Center.
GPR151 activ: activates the human receptor GPR151; PathHunter beta-arrestin GPR151 cells, luminescence; hit rate 1% among 650,000; activation, % at 11.2 µM; in the data active = activation above about 4.9%;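 also: 0% = median of compound wells and 100% = cells with positive control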
Target sequence (Q8TDV0 whole entry, looked up): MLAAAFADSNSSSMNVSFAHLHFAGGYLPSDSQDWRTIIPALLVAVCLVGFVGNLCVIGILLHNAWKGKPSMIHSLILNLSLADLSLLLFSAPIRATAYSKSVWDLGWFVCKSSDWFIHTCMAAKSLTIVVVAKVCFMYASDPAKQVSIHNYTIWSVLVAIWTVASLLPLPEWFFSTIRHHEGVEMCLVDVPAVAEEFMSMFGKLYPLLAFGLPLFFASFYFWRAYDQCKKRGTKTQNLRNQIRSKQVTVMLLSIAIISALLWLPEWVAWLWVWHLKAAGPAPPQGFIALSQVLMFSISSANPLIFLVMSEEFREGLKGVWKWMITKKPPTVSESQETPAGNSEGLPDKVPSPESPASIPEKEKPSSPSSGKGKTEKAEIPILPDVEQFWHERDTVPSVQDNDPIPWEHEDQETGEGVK
FBW7 act: activators of human E3 ligase FBW7; Q969H0; AlphaScreen FBW7–phospho-cyclin E peptide binding, activator screen; normalized activity (activation), % at 26.1 µM; hit rate 0.13% among 650,000; AID 1259310; in the data active = normalized activity above about 1.9%;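 also: purified mutant Fbw7 with reduced substrate affinity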
TEAD-YAP inh: TEAD-YAP interaction inhibition; HEK-TIYL cells, TEAD-Gal4/YAP UAS-luciferase luminescence; inhibition, % at 9.12 µM; hit rate 1.4% among 640,000; AID 1259422; in the data active = inhibition above about 32%;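 also: 0% = median of test compound wells and 100% = reference inhibitor wells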
MITF inh: inhibitors of human MITF; AID 1259374; inhibition, % at 2.6 µM; O75030; hit rate 0.91% among 650,000; AlphaScreen MITF homodimerization, bead proximity signal; in the data active = inhibition above about 50%;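 also: 0% = vehicle wells with protein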
Starred values were filed as active, the others as inactive. A selection: hits, their analogues and other compounds. The true share with any hit is near 3.5%.

SMILES | GPR151 activ | FBW7 act | TEAD-YAP inh | MITF inh
O=C(Cn1ncc2ccccc21)NCc1cccc(Br)c1 | -1.2 | -0.1 | -41.9 | -9.7
CCOCc1cc(CN2CCN(c3ccccc3)CC2)c(O)c2ncccc12 | 1.5 | -1.3 | 58.9* | 95.3*
O=[N+]([O-])c1ccc(Nc2ccc3c(c2)OCO3)nc1 | -1.0 | -0.2 | -15.6 | 18.9
CCN(c1cccc(C)c1)S(=O)(=O)c1ccc2c(c1)oc(=O)n2C | -0.2 | 0.1 | 44.2* | 4.1
COc1ccc(C(=O)NC(=S)Nc2ccc(N(C)C)cc2)cc1[N+](=O)[O-] | 0.0 | -0.2 | -15.5 | -7.9
Cc1ccccc1NC(=O)C(=O)N/N=C/c1ccccc1O | 0.7 | -0.3 | 2.0 | 52.2*
COc1ccc(/C=C/C(=O)Nc2ccc(S(=O)(=O)N3CCCCCC3)cc2)cc1 | 1.1 | 0.0 | 32.1* | 5.5
COC(=O)C1CCN(Cc2ccc3c(c2)CN(C(=O)Cc2cccc(F)c2)CCO3)CC1 | -0.9 | 2.1* | 5.6 | 17.9
c1ccc(CN2CCN(C3CCN(Cc4cccnc4)CC3)CC2)cc1 | 2.7 | -0.1 | 0.3 | 38.2
COc1cc(NS(=O)(=O)c2ccc3[nH]c4c(c3c2)CCCC4)cc(OC)c1OC | 1.1 | 0.2 | 55.3* | 6.3
CCCC(=O)NC(c1ccc(Cl)cc1Cl)c1ccc2cccnc2c1O (configuration not stated) | -0.8 | -0.8 | 63.0* | 25.9
Cc1nc2c(-c3ccc(F)cc3)c(C)nn2c(N(C)CCO)c1C | 1.2 | 0.5 | -15.4 | -0.8
O=C(Nc1nc2cc3c(cc2s1)OCO3)C1=COCCO1 | -12.1 | -0.1 | 52.0* | 4.4
O=C(CNC(=O)c1cccc(Br)c1)N/N=C/c1ccccc1[N+](=O)[O-] | 2.5 | -0.1 | -9.5 | 2.8
CCCCCCOc1ccc(/C=C(\C#N)C(=O)NCC2CCCO2)cc1OC (configuration not stated) | -0.6 | 2.0* | -2.2 | 8.8
COc1cc(Nc2nc(NC3CC3)c3ncn(Cc4ccc(C(F)(F)F)cc4)c3n2)cc(OC)c1OC | -0.9 | 0.3 | 46.8* | 20.6
COc1ccc(Cl)cc1NC(=O)Cc1noc2ccccc12 | 3.9 | 0.0 | -5.2 | 1.4
Cn1ncc2c(Nc3ccc(Cl)cc3Cl)ncnc21 | 0.7 | 0.0 | 1.9 | 12.5
CC(C)C(NC(=O)CN(c1ccc(Br)cc1)S(C)(=O)=O)C(C)C | 0.6 | 0.0 | 3.1 | 3.2
COc1ccccc1-c1csc(NC(=O)c2ccc([N+](=O)[O-])cc2[N+](=O)[O-])n1 | 0.6 | 0.6 | 2.4 | 5.1
CCn1ccc(C(=O)N2CCC(Oc3nc4c(F)cc(F)cc4s3)CC2)n1 | -0.1 | 2.4* | 0.4 | 6.8
CCOC(=O)N1CCN(C(c2ccccn2)c2ccc3cccnc3c2O)CC1 (configuration not stated) | -1.8 | -0.3 | 6.7 | 91.0*
O=C(N/N=C/c1ccccc1O)c1ccccn1 | -0.9 | 0.1 | -54.7 | -38.8
O=C(Nc1nc2ccc(-c3cn[nH]c3)cc2s1)C1COc2ccc(F)cc2C1 (configuration not stated) | -0.8 | 0.7 | 47.8* | 13.7
CC(=O)N1CCOc2cc(S(=O)(=O)N3CCCc4ccccc43)ccc21 | 0.9 | -0.1 | 6.9 | 4.4
SMILES | GPR151 activ | FBW7 act | TEAD-YAP inh | MITF inh
Cc1cc(Nc2ccccc2)nc(Nc2ccc(N3CCOCC3)cc2)n1 | 3.5 | -0.1 | 35.1* | 12.6
COc1ccc(/C=C2/C(=O)NC(=O)N(Cc3ccccc3)C2=O)cc1OC | -0.2 | 0.2 | 2.4 | 14.0
COC(=O)[C@@H]1CCCN1Cc1ccc2c(c1)CN(Cc1ccc3c(c1)OCCO3)CCO2 | -1.0 | -0.1 | -0.4 | 16.2
COc1cc(/C=C2\Oc3c(ccc(O)c3CN3CCCCC3)C2=O)cc(OC)c1OC | 2.2 | -0.1 | 32.1* | 13.1
Cc1ccc(C(=O)N/N=C/c2cc(Br)ccc2O)cn1 | 0.4 | -0.6 | 49.9* | 83.8*
Cn1c(=O)cc(N2CCCCC2)n(Cc2cccc(C(F)(F)F)c2)c1=O | 1.0 | 0.0 | -9.0 | 2.3
COc1ccc(-c2cc(C(=O)O)c3c(=O)n(C)c(=O)n(C)c3n2)cc1 | -0.4 | 0.9 | 4.5 | 21.3
C=CCn1c(=NC(=O)c2ccco2)sc2cccc(OC)c21 | 0.2 | 0.1 | 8.3 | 14.8
Brc1ccc(-c2cn3c4ccccc4nc3n2CCCNC2CCCCC2)cc1 | -0.2 | 6.2* | 3.5 | -0.6
Cc1cccc(C)c1N1C(=O)C2Cc3ccccc3CN2C1=S (configuration not stated) | 2.2 | -0.2 | 0.9 | 2.7
O=C(Nc1ccccc1Cl)c1ccc([N+](=O)[O-])cc1Cl | 1.0 | -0.1 | 0.3 | 9.4
O=C(O)c1ccc(NC(=O)C2Cc3ccccc3C(=O)O2)cc1 (configuration not stated) | -2.3 | 0.0 | -2.4 | -3.9
